From publication PMC11006913
Residue numbers refer to the chain shown, from its start.

Experiments:
Test in all cases: PBM; 200 nM protein, PBS
Conditions in all cases: dsDNA, one strand shown
PAX4 [1] = molecular target: T1, PAX4 (Homo sapiens, UniProt O43316 9-242, R200K)
T1 sequence: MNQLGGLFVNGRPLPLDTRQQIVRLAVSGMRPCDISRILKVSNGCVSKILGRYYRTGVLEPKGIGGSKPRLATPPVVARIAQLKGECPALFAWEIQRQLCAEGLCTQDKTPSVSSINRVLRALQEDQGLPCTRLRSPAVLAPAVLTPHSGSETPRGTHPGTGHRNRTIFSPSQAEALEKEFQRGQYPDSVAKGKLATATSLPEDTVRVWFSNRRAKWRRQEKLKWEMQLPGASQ

PAX4 [2] = molecular target: T2, PAX4 (Homo sapiens, UniProt O43316 9-242)
T2 sequence: T1 sequence with K192R

NKX2-6 = molecular target: T3, NKX2-6 (Homo sapiens, UniProt A6NCS4 118-204, R150C)
T3 sequence: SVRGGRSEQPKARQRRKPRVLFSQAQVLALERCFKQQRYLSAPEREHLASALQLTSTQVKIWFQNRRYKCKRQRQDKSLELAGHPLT

PAX4 [3] = molecular target: T4, PAX4 (Homo sapiens, UniProt O43316 9-242, R200Q)
T4 sequence: T1 sequence with K192Q

PAX4 [4] = molecular target: T5, PAX4 (Homo sapiens, UniProt O43316 9-242, F177V)
T5 sequence: T1 sequence with F169V, K192R

PAX4 [5] = molecular target: T6, PAX4 (Homo sapiens, UniProt O43316 9-242, F177Y)
T6 sequence: T1 sequence with F169Y, K192R

PAX4 [6] = molecular target: T7, PAX4 (Homo sapiens, UniProt O43316 9-242, R227W)
T7 sequence: T1 sequence with K192R, R219W

MSX2 [7] = molecular target: MSX2 (Homo sapiens, UniProt P35548 130-214, R199I)
Chain of MSX2 (Homo sapiens, UniProt P35548 130-214, R199I) (P35548 130-214 R199I): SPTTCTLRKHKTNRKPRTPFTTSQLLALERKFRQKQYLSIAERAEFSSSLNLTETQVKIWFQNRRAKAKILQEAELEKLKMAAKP

MSX2 [8] = molecular target: MSX2 (Homo sapiens, UniProt P35548 130-214)
Chain of MSX2 (Homo sapiens, UniProt P35548 130-214) (P35548 130-214): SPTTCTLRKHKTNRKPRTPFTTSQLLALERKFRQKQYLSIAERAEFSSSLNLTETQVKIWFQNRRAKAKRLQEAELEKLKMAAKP

MSX2 [9] = molecular target: MSX2 (Homo sapiens, UniProt P35548 130-214, F161Y)
Chain of MSX2 (Homo sapiens, UniProt P35548 130-214, F161Y) (P35548 130-214 F161Y): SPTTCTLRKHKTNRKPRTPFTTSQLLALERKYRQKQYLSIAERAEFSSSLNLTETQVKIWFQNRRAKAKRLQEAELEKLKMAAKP

HOXA2 [10] = molecular target: HOXA2 (Homo sapiens, UniProt O43364 129-215, R185T)
Chain of HOXA2 (Homo sapiens, UniProt O43364 129-215, R185T) (O43364 129-215 R185T): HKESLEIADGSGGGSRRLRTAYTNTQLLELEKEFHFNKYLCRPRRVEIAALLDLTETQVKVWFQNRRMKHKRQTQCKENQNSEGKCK

PITX2 = PITX2 (Homo sapiens, UniProt Q99697 72-157)
HOXA2 [11] = molecular target: HOXA2 (Homo sapiens, UniProt O43364 129-215, R185K)
Chain of HOXA2 (Homo sapiens, UniProt O43364 129-215, R185K) (O43364 129-215 R185K): as the sequence (O43364 129-215 R185T) above, with T57K counted along it

HOXA2 [12] = molecular target: HOXA2 (Homo sapiens, UniProt O43364 129-215, Y150S)
Chain of HOXA2 (Homo sapiens, UniProt O43364 129-215, Y150S) (O43364 129-215 Y150S): as the sequence (O43364 129-215 R185T) above, with Y22S, T57R counted along it

HOXA2 [13] = molecular target: HOXA2 (Homo sapiens, UniProt O43364 129-215)
Chain of HOXA2 (Homo sapiens, UniProt O43364 129-215) (O43364 129-215): as the sequence (O43364 129-215 R185T) above, with T57R counted along it

ALX3 [14] = molecular target: ALX3 (Homo sapiens, UniProt O95076 139-225, N203Q)
Chain of ALX3 (Homo sapiens, UniProt O95076 139-225, N203Q) (O95076 139-225 N203Q): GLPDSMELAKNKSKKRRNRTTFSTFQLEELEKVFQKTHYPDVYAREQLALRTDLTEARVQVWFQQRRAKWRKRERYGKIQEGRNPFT

ALX3 [15] = molecular target: ALX3 (Homo sapiens, UniProt O95076 139-225)
Chain of ALX3 (Homo sapiens, UniProt O95076 139-225) (O95076 139-225): as the sequence (O95076 139-225 N203Q) above, with Q65N counted along it

ALX3 [16] = molecular target: ALX3 (Homo sapiens, UniProt O95076 139-225, L168Q)
Chain of ALX3 (Homo sapiens, UniProt O95076 139-225, L168Q) (O95076 139-225 L168Q): as the sequence (O95076 139-225 N203Q) above, with L30Q, Q65N counted along it

ALX3 [17] = molecular target: ALX3 (Homo sapiens, UniProt O95076 139-225, L168V)
Chain of ALX3 (Homo sapiens, UniProt O95076 139-225, L168V) (O95076 139-225 L168V): as the sequence (O95076 139-225 N203Q) above, with L30V, Q65N counted along it

ALX3 [18] = molecular target: ALX3 (Homo sapiens, UniProt O95076 139-225, N203S)
Chain of ALX3 (Homo sapiens, UniProt O95076 139-225, N203S) (O95076 139-225 N203S): as the sequence (O95076 139-225 N203Q) above, with Q65S counted along it

HOXD13 [19] = molecular target: HOXD13 (Homo sapiens, UniProt P35453 263-343, T313R)
Chain of HOXD13 (Homo sapiens, UniProt P35453 263-343, T313R) (P35453 263-343 T313R): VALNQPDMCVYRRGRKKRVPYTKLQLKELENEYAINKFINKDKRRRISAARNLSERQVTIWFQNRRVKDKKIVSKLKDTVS

HOXD13 [20] = molecular target: HOXD13 (Homo sapiens, UniProt P35453 263-343)
Chain of HOXD13 (Homo sapiens, UniProt P35453 263-343) (P35453 263-343): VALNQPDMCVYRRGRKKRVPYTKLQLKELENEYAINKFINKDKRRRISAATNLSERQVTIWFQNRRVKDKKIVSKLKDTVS

HOXD13 [21] = molecular target: HOXD13 (Homo sapiens, UniProt P35453 263-343, T313A)
Chain of HOXD13 (Homo sapiens, UniProt P35453 263-343, T313A) (P35453 263-343 T313A): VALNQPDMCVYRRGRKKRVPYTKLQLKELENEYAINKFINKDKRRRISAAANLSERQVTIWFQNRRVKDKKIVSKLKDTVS

HOXC9 = HOXC9 (Homo sapiens, UniProt P31274 178-260, R222W)
Chain of HOXC9 (P31274 178-260 R222W): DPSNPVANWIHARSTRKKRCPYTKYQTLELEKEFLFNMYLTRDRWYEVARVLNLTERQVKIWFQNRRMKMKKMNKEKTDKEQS

GCCCGGCA
binding signal (PAX4 [1]): 9.23 upbm affinity estimate (log intensity, higher = more binding, comparable within an allelic series)
binding signal (PAX4 [2]): 9.34 upbm affinity estimate (log intensity, higher = more binding, comparable within an allelic series)
binding signal (NKX2-6): 9.33 upbm affinity estimate (log intensity, higher = more binding, comparable within an allelic series)
binding signal (PAX4 [3]): 9.28 upbm affinity estimate (log intensity, higher = more binding, comparable within an allelic series)
binding signal (PAX4 [4]): 9.09 upbm affinity estimate (log intensity, higher = more binding, comparable within an allelic series)
binding signal (PAX4 [5]): 9.13 upbm affinity estimate (log intensity, higher = more binding, comparable within an allelic series)
binding signal (PAX4 [6]): 9.21 upbm affinity estimate (log intensity, higher = more binding, comparable within an allelic series)

CCCCTGGC
binding signal (PAX4 [1]): 9.25 upbm affinity estimate (log intensity, higher = more binding, comparable within an allelic series)
binding signal (PAX4 [2]): 9.29 upbm affinity estimate (log intensity, higher = more binding, comparable within an allelic series)
binding signal (MSX2 [7]): 9.36 upbm affinity estimate (log intensity, higher = more binding, comparable within an allelic series)
binding signal (PAX4 [3]): 9.32 upbm affinity estimate (log intensity, higher = more binding, comparable within an allelic series)
binding signal (PAX4 [4]): 9.09 upbm affinity estimate (log intensity, higher = more binding, comparable within an allelic series)
binding signal (MSX2 [8]): 9.68 upbm affinity estimate (log intensity, higher = more binding, comparable within an allelic series)
binding signal (PAX4 [5]): 9.12 upbm affinity estimate (log intensity, higher = more binding, comparable within an allelic series)
binding signal (MSX2 [9]): 9.68 upbm affinity estimate (log intensity, higher = more binding, comparable within an allelic series)
binding signal (PAX4 [6]): 9.26 upbm affinity estimate (log intensity, higher = more binding, comparable within an allelic series)

CGGAGGGC
binding signal (PAX4 [1]): 9.09 upbm affinity estimate (log intensity, higher = more binding, comparable within an allelic series)
binding signal (PAX4 [2]): 9.28 upbm affinity estimate (log intensity, higher = more binding, comparable within an allelic series)
binding signal (HOXA2 [10]): 7.21 upbm affinity estimate (log intensity, higher = more binding, comparable within an allelic series)
binding signal (PAX4 [3]): 9.19 upbm affinity estimate (log intensity, higher = more binding, comparable within an allelic series)
binding signal (PITX2): 7.96 upbm affinity estimate (log intensity, higher = more binding, comparable within an allelic series)
binding signal (HOXA2 [11]): 10.3 upbm affinity estimate (log intensity, higher = more binding, comparable within an allelic series)
binding signal (PAX4 [4]): 9.08 upbm affinity estimate (log intensity, higher = more binding, comparable within an allelic series)
binding signal (PAX4 [5]): 9 upbm affinity estimate (log intensity, higher = more binding, comparable within an allelic series)
binding signal (PAX4 [6]): 9.1 upbm affinity estimate (log intensity, higher = more binding, comparable within an allelic series)
binding signal (HOXA2 [12]): 10.3 upbm affinity estimate (log intensity, higher = more binding, comparable within an allelic series)
binding signal (HOXA2 [13]): 7.24 upbm affinity estimate (log intensity, higher = more binding, comparable within an allelic series)

AAAATCAG
binding signal (PAX4 [1]): 10.5 upbm affinity estimate (log intensity, higher = more binding, comparable within an allelic series)
binding signal (PAX4 [2]): 10.7 upbm affinity estimate (log intensity, higher = more binding, comparable within an allelic series)
binding signal (PAX4 [3]): 10.6 upbm affinity estimate (log intensity, higher = more binding, comparable within an allelic series)
binding signal (PAX4 [4]): 10.1 upbm affinity estimate (log intensity, higher = more binding, comparable within an allelic series)

CCCCGGAG
binding signal (PAX4 [1]): 9.33 upbm affinity estimate (log intensity, higher = more binding, comparable within an allelic series)
binding signal (PAX4 [2]): 9.37 upbm affinity estimate (log intensity, higher = more binding, comparable within an allelic series)
binding signal (NKX2-6): 9.25 upbm affinity estimate (log intensity, higher = more binding, comparable within an allelic series)
binding signal (PAX4 [3]): 9.35 upbm affinity estimate (log intensity, higher = more binding, comparable within an allelic series)
binding signal (PAX4 [4]): 9.22 upbm affinity estimate (log intensity, higher = more binding, comparable within an allelic series)
binding signal (PAX4 [5]): 9.27 upbm affinity estimate (log intensity, higher = more binding, comparable within an allelic series)
binding signal (PAX4 [6]): 9.32 upbm affinity estimate (log intensity, higher = more binding, comparable within an allelic series)

GAAGGACC
binding signal (PAX4 [1]): 9.27 upbm affinity estimate (log intensity, higher = more binding, comparable within an allelic series)
binding signal (PAX4 [2]): 9.3 upbm affinity estimate (log intensity, higher = more binding, comparable within an allelic series)
binding signal (ALX3 [14]): 7.9 upbm affinity estimate (log intensity, higher = more binding, comparable within an allelic series)
binding signal (PAX4 [3]): 9.41 upbm affinity estimate (log intensity, higher = more binding, comparable within an allelic series)
binding signal (PAX4 [4]): 9.34 upbm affinity estimate (log intensity, higher = more binding, comparable within an allelic series)
binding signal (ALX3 [15]): 7.9 upbm affinity estimate (log intensity, higher = more binding, comparable within an allelic series)
binding signal (PAX4 [5]): 9.33 upbm affinity estimate (log intensity, higher = more binding, comparable within an allelic series)
binding signal (ALX3 [16]): 7.8 upbm affinity estimate (log intensity, higher = more binding, comparable within an allelic series)
binding signal (ALX3 [17]): 7.85 upbm affinity estimate (log intensity, higher = more binding, comparable within an allelic series)
binding signal (PAX4 [6]): 9.46 upbm affinity estimate (log intensity, higher = more binding, comparable within an allelic series)
binding signal (ALX3 [18]): 7.83 upbm affinity estimate (log intensity, higher = more binding, comparable within an allelic series)

GCCCAGCC
binding signal (PAX4 [1]): 9.23 upbm affinity estimate (log intensity, higher = more binding, comparable within an allelic series)
binding signal (PAX4 [2]): 9.33 upbm affinity estimate (log intensity, higher = more binding, comparable within an allelic series)
binding signal (PAX4 [3]): 9.24 upbm affinity estimate (log intensity, higher = more binding, comparable within an allelic series)
binding signal (PITX2): 7.91 upbm affinity estimate (log intensity, higher = more binding, comparable within an allelic series)
binding signal (PAX4 [4]): 9.15 upbm affinity estimate (log intensity, higher = more binding, comparable within an allelic series)
binding signal (PAX4 [5]): 9.11 upbm affinity estimate (log intensity, higher = more binding, comparable within an allelic series)
binding signal (PAX4 [6]): 9.23 upbm affinity estimate (log intensity, higher = more binding, comparable within an allelic series)

ATTTAAAA
binding signal (PAX4 [1]): 10.7 upbm affinity estimate (log intensity, higher = more binding, comparable within an allelic series)
binding signal (PAX4 [2]): 11 upbm affinity estimate (log intensity, higher = more binding, comparable within an allelic series)
binding signal (PAX4 [3]): 10.8 upbm affinity estimate (log intensity, higher = more binding, comparable within an allelic series)
binding signal (PAX4 [4]): 10.3 upbm affinity estimate (log intensity, higher = more binding, comparable within an allelic series)

TGAATTAA
binding signal (PAX4 [1]): 11.8 upbm affinity estimate (log intensity, higher = more binding, comparable within an allelic series)
binding signal (PAX4 [2]): 12.3 upbm affinity estimate (log intensity, higher = more binding, comparable within an allelic series)
binding signal (HOXA2 [10]): 11.1 upbm affinity estimate (log intensity, higher = more binding, comparable within an allelic series)
binding signal (PAX4 [3]): 11.9 upbm affinity estimate (log intensity, higher = more binding, comparable within an allelic series)
binding signal (PITX2): 11.2 upbm affinity estimate (log intensity, higher = more binding, comparable within an allelic series)
binding signal (HOXA2 [11]): 12.5 upbm affinity estimate (log intensity, higher = more binding, comparable within an allelic series)
binding signal (PAX4 [4]): 10.6 upbm affinity estimate (log intensity, higher = more binding, comparable within an allelic series)
binding signal (PAX4 [5]): 11.1 upbm affinity estimate (log intensity, higher = more binding, comparable within an allelic series)
binding signal (HOXA2 [12]): 10.8 upbm affinity estimate (log intensity, higher = more binding, comparable within an allelic series)
binding signal (HOXA2 [13]): 11.1 upbm affinity estimate (log intensity, higher = more binding, comparable within an allelic series)

AATTTATA
binding signal (PAX4 [1]): 11.2 upbm affinity estimate (log intensity, higher = more binding, comparable within an allelic series)
binding signal (PAX4 [2]): 11.4 upbm affinity estimate (log intensity, higher = more binding, comparable within an allelic series)
binding signal (ALX3 [14]): 8.61 upbm affinity estimate (log intensity, higher = more binding, comparable within an allelic series)
binding signal (HOXD13 [19]): 10.9 upbm affinity estimate (log intensity, higher = more binding, comparable within an allelic series)
binding signal (PAX4 [3]): 11.3 upbm affinity estimate (log intensity, higher = more binding, comparable within an allelic series)
binding signal (HOXD13 [20]): 11.7 upbm affinity estimate (log intensity, higher = more binding, comparable within an allelic series)
binding signal (PAX4 [4]): 10.6 upbm affinity estimate (log intensity, higher = more binding, comparable within an allelic series)
binding signal (PAX4 [5]): 10.8 upbm affinity estimate (log intensity, higher = more binding, comparable within an allelic series)
binding signal (HOXD13 [21]): 11.6 upbm affinity estimate (log intensity, higher = more binding, comparable within an allelic series)
binding signal (HOXC9): 11.1 upbm affinity estimate (log intensity, higher = more binding, comparable within an allelic series)
binding signal (PAX4 [6]): 10.7 upbm affinity estimate (log intensity, higher = more binding, comparable within an allelic series)
binding signal (ALX3 [18]): 8.71 upbm affinity estimate (log intensity, higher = more binding, comparable within an allelic series)
